Assay results taken from the supplement of paper PMC10849652.
About 7,900 targets were measured; listed, in parts, are those with a hit and a random draw of the rest. About 0.6% of all pairs of compound and target were hits. Values without a mark were called inactive.

Compound: c1cn2cc(-c3ccc4cn[nH]c4c3)nc(Nc3ccc(N4CCOCC4)cc3)c2n1 [entospletinib]
Assay: log2 fold change, soluble protein after heating vs DMSO (PISA); higher = thermal stabilisation; K562 cells, 10 uM, 30 min; active = over 0.2 and 3.5 SD of the protein, either way, in both replicates (recomputed)
Method in brief: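 K562 cells at 2×10^6 cells/mL were given 10 μM compound for 30 min. Aliquots then went through 3 min of heating across 48°C-58°C, were pooled, and were extracted in PBS with 0.5% NP-40 at 4°C, and the supernatant after 21,000xg for 90 min was quantified by TMTpro 16plex LC-MS/MS with channel sums equalised. Thermal stability relative to control samples, from duplicates, is given as log2 fold change.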

Chain of UniProt P53801 (P53801 whole entry, looked up): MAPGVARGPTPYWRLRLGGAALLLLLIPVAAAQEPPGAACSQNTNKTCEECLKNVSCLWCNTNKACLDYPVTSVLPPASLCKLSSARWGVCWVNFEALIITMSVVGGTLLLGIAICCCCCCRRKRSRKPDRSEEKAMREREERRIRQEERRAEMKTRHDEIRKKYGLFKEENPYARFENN
Chain of UniProt Q13523 (Q13523 whole entry, looked up): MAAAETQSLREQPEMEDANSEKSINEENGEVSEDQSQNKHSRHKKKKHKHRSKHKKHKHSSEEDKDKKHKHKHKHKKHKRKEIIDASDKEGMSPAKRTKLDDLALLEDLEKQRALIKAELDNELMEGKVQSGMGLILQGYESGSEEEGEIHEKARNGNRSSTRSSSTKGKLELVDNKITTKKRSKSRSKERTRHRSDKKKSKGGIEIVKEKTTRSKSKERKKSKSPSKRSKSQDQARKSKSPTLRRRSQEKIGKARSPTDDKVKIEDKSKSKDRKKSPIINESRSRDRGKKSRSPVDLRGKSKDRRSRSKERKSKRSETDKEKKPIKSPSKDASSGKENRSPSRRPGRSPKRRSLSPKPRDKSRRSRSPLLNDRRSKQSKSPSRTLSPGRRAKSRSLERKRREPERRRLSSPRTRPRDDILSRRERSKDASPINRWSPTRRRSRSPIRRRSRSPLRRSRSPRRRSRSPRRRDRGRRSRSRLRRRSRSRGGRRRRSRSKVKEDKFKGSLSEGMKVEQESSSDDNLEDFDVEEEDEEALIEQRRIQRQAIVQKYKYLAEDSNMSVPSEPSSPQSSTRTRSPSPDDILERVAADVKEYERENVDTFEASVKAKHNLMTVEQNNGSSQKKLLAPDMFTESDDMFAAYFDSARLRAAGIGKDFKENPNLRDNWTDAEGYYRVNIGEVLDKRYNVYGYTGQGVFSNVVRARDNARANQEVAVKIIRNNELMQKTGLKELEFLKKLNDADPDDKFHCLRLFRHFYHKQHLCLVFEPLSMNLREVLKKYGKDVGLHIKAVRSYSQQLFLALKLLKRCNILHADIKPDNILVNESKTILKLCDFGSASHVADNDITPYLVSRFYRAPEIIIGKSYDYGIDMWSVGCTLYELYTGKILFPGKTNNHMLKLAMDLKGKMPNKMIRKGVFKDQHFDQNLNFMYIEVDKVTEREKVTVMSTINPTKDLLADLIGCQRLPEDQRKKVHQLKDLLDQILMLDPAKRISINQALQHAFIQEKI
Chain of UniProt Q969N2 (Q969N2 whole entry, looked up): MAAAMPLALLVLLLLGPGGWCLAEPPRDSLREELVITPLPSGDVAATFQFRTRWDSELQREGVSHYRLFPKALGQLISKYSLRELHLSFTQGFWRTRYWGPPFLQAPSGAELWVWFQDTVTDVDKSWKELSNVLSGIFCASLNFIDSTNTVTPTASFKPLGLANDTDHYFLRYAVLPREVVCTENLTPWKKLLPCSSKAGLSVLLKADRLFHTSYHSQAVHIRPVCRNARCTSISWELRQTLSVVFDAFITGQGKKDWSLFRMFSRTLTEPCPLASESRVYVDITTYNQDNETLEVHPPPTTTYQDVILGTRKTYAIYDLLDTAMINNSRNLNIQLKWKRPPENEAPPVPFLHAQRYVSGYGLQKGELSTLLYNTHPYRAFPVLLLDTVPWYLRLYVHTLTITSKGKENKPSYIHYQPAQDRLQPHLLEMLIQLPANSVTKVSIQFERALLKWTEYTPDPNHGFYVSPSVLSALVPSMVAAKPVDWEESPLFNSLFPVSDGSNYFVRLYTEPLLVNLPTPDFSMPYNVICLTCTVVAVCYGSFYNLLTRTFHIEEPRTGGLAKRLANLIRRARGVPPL
Chain of UniProt P35227 (P35227 whole entry, looked up): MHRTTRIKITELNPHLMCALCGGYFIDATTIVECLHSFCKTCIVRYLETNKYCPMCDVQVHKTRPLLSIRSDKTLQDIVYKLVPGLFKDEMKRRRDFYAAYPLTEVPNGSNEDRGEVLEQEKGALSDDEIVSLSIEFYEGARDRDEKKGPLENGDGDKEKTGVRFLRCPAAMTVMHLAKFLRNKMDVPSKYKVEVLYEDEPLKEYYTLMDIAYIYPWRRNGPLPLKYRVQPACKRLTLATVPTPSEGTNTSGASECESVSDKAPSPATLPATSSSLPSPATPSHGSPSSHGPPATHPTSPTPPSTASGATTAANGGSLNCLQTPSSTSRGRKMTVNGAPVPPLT
Chain of UniProt O60678 (O60678 whole entry, looked up): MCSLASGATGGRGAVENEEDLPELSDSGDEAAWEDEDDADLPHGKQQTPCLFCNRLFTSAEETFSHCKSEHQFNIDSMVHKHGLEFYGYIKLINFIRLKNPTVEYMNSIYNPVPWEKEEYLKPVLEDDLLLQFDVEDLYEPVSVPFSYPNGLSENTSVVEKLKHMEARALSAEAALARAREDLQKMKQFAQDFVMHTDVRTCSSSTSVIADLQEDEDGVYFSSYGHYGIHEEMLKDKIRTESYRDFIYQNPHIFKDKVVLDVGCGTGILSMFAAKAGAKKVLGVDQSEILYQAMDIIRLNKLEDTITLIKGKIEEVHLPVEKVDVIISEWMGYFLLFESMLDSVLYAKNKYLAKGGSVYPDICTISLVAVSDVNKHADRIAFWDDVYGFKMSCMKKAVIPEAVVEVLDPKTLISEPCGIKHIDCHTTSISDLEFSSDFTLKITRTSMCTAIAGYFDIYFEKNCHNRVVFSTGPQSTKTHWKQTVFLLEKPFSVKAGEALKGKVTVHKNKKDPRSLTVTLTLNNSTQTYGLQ
Chain of UniProt P07205 (P07205 whole entry, looked up): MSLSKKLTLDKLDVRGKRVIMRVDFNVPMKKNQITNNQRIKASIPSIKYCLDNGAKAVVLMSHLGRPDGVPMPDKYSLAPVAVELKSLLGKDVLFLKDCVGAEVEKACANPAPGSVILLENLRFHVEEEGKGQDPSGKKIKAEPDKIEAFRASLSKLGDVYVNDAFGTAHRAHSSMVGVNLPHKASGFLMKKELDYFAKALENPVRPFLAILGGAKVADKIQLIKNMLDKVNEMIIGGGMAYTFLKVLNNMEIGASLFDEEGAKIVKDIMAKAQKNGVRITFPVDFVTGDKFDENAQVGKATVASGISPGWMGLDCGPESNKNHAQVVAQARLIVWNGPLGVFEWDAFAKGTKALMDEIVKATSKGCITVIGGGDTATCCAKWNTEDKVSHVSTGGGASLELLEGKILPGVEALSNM
Chain of UniProt O15162 (O15162 whole entry, looked up): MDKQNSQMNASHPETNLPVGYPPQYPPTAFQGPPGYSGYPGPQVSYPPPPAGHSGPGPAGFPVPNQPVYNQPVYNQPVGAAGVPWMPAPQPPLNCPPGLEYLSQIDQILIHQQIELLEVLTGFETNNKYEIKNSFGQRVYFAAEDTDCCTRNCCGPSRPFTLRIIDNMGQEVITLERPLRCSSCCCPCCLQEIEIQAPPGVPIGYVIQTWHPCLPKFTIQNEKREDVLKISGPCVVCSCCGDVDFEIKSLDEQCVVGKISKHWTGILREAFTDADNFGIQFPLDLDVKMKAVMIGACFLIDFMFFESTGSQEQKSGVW
Chain of UniProt P60484 (P60484 whole entry, looked up): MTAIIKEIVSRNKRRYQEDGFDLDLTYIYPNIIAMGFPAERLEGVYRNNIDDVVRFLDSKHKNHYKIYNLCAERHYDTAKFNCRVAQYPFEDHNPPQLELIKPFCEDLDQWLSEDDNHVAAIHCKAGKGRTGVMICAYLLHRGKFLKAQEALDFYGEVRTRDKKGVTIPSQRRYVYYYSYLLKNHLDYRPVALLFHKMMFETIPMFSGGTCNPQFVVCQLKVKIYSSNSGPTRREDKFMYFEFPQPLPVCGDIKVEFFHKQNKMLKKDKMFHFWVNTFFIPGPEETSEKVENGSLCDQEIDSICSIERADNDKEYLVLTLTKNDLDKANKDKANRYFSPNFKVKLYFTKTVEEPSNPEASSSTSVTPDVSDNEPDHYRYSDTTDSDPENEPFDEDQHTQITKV
Chain of UniProt Q86T03 (Q86T03 whole entry, looked up): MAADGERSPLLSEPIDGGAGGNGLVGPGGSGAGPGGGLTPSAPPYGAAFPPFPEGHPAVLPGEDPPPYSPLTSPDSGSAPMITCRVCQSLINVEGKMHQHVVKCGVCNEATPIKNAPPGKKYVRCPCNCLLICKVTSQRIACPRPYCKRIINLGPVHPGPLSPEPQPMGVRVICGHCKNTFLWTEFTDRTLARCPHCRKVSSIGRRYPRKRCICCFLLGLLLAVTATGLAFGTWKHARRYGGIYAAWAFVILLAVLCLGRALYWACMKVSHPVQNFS
Chain of UniProt Q15121 (Q15121 whole entry, looked up): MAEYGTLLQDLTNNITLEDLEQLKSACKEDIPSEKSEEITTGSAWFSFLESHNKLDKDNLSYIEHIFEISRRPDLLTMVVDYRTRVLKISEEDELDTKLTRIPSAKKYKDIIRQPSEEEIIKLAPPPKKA
Chain of UniProt Q8IV08 (Q8IV08 whole entry, looked up): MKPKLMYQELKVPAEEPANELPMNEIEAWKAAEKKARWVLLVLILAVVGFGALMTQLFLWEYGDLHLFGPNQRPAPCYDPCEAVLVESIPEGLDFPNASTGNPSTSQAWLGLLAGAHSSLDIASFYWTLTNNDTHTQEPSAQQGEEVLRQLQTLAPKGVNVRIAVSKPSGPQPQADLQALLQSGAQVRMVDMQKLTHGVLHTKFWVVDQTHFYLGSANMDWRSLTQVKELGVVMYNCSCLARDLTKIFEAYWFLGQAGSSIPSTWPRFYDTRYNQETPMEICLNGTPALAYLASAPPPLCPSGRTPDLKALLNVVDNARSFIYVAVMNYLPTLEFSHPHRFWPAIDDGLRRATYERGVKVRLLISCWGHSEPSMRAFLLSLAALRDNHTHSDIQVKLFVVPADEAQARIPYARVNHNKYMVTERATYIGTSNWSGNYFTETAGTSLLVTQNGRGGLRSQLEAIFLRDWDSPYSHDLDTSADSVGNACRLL
Chain of UniProt Q6GMV3 (Q6GMV3 whole entry, looked up): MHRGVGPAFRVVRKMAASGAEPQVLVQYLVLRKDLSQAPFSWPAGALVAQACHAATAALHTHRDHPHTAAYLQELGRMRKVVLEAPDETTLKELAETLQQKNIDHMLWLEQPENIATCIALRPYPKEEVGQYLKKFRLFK

| Target | log2 fold change |
| --- | --- |
| PSMD13 (UniProt Q9UNM6) | 0.049 |
| PSMD11 (UniProt O00231) | 0.017 |
| PEX7 (UniProt O00628) | -0.01 |
| PCYT1B (UniProt Q9Y5K3) | 0.057 |
| PLBD2 (UniProt Q8NHP8) | -0.038 |
| PLSCR1 (UniProt O15162) | -0.045 |
| PRMT3 (UniProt O60678) | -0.036 |
| PRKCE (UniProt Q02156) | 0.016 |
| PIP4K2C (UniProt Q8TBX8) | -0.031 |
| PLD3 (UniProt Q8IV08) | -0.01 |
| PPID (UniProt Q08752) | 0.019 |
| PIK3CB (UniProt P42338) | 0.033 |
| PDS5B (UniProt Q9NTI5) | -0.055 |
| PTRHD1 (UniProt Q6GMV3) | 0.064 |
| PDE12 (UniProt Q6L8Q7) | -0.033 |
| PTEN isoform 2 (UniProt P60484) | 0.025 |
| PPP2R5E (UniProt Q16537) | -0.078 |
| PCGF2 (UniProt P35227) | 0 |
| POLD3 (UniProt Q15054) | -0.054 |
| PSMD12 (UniProt O00232) | 0.032 |

| Target | log2 fold change |
| --- | --- |
| PTDSS1 (UniProt P48651) | 0.147 |
| PTTG1IP (UniProt P53801) | -0.044 |
| POP1 (UniProt Q99575) | 0.027 |
| PEA15 isoform 2 (UniProt Q15121) | 0.009 |
| PPT2 isoform 3 (UniProt Q9UMR5) | -0.04 |
| PISD (UniProt Q9UG56) | -0.009 |
| PGK2 (UniProt P07205) | -0.035 |
| QRICH1 (UniProt Q2TAL8) | -0.054 |
| PRKAR2B (UniProt P31323) | -0.166 |
| PTP4A2 (UniProt Q12974) | -0.019 |
| PRPF4B (UniProt Q13523) | 0.09 |
| PRG4 (UniProt Q92954) | -0.006 |
| PRMT7 (UniProt Q9NVM4) | 0.055 |
| PIGT (UniProt Q969N2) | -0.018 |
| PATL1 (UniProt Q86TB9) | 0.076 |
| PIP4P1 isoform 2 (UniProt Q86T03) | 0.028 |
| PSMC2 (UniProt P35998) | 0.02 |
| PAK4 (UniProt O96013) | -0.002 |
| PCTP (UniProt Q9UKL6) | -0.072 |
